In PubChem BioAssay (NCI):
This is part of a sample that, as a whole, favours compounds with a hit. Of some 83,000 tested, about 20% had one in any assay.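 A percent growth of 40 corresponds to 60% growth inhibition; 0 means no net growth; -100 means all cells died. Active threshold: below 10.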 A number with no mark means an inactive call. Calls of active or inactive are those of the source.

Tests used:
Assay in all cases: NCI-60 one-dose screen, 48 h (100 = growth as untreated, 0 = no growth, -100 = all killed)
Details in all cases: 10 µM unless noted
SR leukemia = system: SR leukemia
RPMI-8226 leukemia = system: RPMI-8226 leukemia
OVCAR-8 ovarian = system: OVCAR-8 ovarian
OVCAR-5 ovarian = system: OVCAR-5 ovarian
OVCAR-4 ovarian = system: OVCAR-4 ovarian
SK-OV-3 ovarian = system: SK-OV-3 ovarian
OVCAR-3 ovarian = system: OVCAR-3 ovarian
HS 578T breast = system: HS 578T breast
NCI/ADR-RES ovarian = system: NCI/ADR-RES ovarian
T-47D breast = system: T-47D breast
BT-549 breast = system: BT-549 breast
MDA-MB-435 melanoma = system: MDA-MB-435 melanoma
SW-620 colon = system: SW-620 colon
MCF7 breast = system: MCF7 breast
HCT-116 colon = system: HCT-116 colon
HCC-2998 colon = system: HCC-2998 colon
KM12 colon = system: KM12 colon
IGROV1 ovarian = system: IGROV1 ovarian

Row | Compound | growth (SR leukemia) | growth (RPMI-8226 leukemia) | growth (OVCAR-8 ovarian) | growth (OVCAR-5 ovarian) | growth (OVCAR-4 ovarian) | growth (SK-OV-3 ovarian) | growth (OVCAR-3 ovarian) | growth (HS 578T breast) | growth (NCI/ADR-RES ovarian) | growth (T-47D breast) | growth (BT-549 breast) | growth (MDA-MB-435 melanoma) | growth (SW-620 colon) | growth (MCF7 breast) | growth (HCT-116 colon) | growth (HCC-2998 colon) | growth (KM12 colon) | growth (IGROV1 ovarian)
1 | N=C1C(c2nc(-c3ccc(Br)cc3)cs2)=C(O)CN1Cc1cccnc1 | 55.1% | 70.2% | 16.3% | 77.1% | 37.2% | 40.4% | 101% | 23% | 70.1% | 46.3% | 39.9% | 53.4% | 81.5% | 77.9% | 21.4% | 85.9% | 61.7% | 
2 | COc1ccc(N2CCN(c3nc(-c4cc(OC)c(OC)c(OC)c4)nc4ccccc34)CC2)cc1 | 42.6% | 54.8% | 71.1% | 93.5% | 88% | 91.4% | 94.6% |  | 65.3% | 45.4% | 39.9% | 67.1% | 85.6% | 83.3% | 70% | 95.1% | 70% | 97%
3 | O=c1c2c3c(sc2nc(N/N=C/c2ccc(Br)cc2)n1Cc1ccccc1)CCCC3 | 33.5% | 52% | 45.9% | 78.3% | 84.2% | 81.7% | 76.8% | 64.8% | 80% | 87.5% | 93.6% | 83.4% | 83.8% | 58.3% | 67.4% | 37.3% | 81.9% | 
4 | O=Cc1ccc(O)c2ncccc12 | -41.3% (active) | -39.8% (active) | 9.03% (active) | 50.3% | 5.69% (active) | 97.7% | -15.2% (active) |  | -1% (active) | 22.8% | -1.72% (active) |  | 21.5% | 7.29% (active) | -7.5% (active) | 86.6% | 69.6% | 4% (active)
5 | COC(=O)[C@]12CC[C@@H](C)[C@H](C)[C@@H]1C1=CC[C@@H]3[C@@]4(C)C(C=O)=C[C@@](C)(COS(C)(=O)=O)C4[C@H](O)C[C@@]3(C)[C@]1(C)CC2 (some centres undefined) | -33.3% (active) | -10.7% (active) | -50.1% (active) | -38.3% (active) | -52.8% (active) | -35.2% (active) | -88.7% (active) | -30.6% (active) |  | -29.4% (active) |  | -21.5% (active) | -51.4% (active) | -16% (active) | -85.3% (active) | -85% (active) | -75.4% (active) | -13.4% (active)
6 | N#CC1=C(/N=C/c2ccccc2)Oc2c(ccc3ccccc23)C1c1ccccc1 (centres undefined) | 19.2% | 11% | 12.5% | 28.8% | 62.7% | 23.8% | -2.72% (active) | 18.5% |  | 49.8% | 4.18% (active) | -42.1% (active) | 23.9% | 14.6% | 8.77% (active) | -12.2% (active) | 19.2% | 25.1%
7 | CN(C)CC1=NC2SC=C(c3ccccc3)C2C(=O)N1CC#N (centres undefined) | 70.4% | 49.6% | 97.1% | 89.7% | 85.3% | 119% | 110% | 118% | 98.1% | 86.8% | 118% | 95.3% | 104% | 121% | 103% | 97.5% | 101% | 
8 | CCOC(=O)/C=C/c1cc2cc(-c3csc4ccccc34)ccc2[nH]1 | 0.282% (active) | 47.4% | 19.6% | 101% | 92.3% | 132% | 77.1% | 67.2% | 30.8% | 55% | 69.6% | -10.4% (active) | 46.4% | 34.6% | 60.1% | 33.4% | 23.2% | 
9 | C[C@H](NC(=O)[C@@H]1CSSC[C@@H](NC(=O)c2nc3ccccc3cc2O)C(=O)NCC(=O)N1C)c1ccccc1 | -17.5% (active) | 22.6% | 26.3% | 45.6% | 94.3% | 71.7% | -51.4% (active) | 33% |  | -35.6% (active) | 44.3% | 23.9% | -35.4% (active) | -2.09% (active) | 12.8% | 55.1% | 19.8% | 71.6%
10 | O=c1cc(C2NNC(=S)N2)c2ccc3ccccc3c2o1 (centres undefined) | 97.8% | 74.8% | 97.4% | 109% | 101% | 97.2% | 106% |  | 101% | 73.1% | 94% | 102% | 92.2% | 86.9% | 95.4% | 113% | 100% | 76.8%
11 | C=C1C(=O)O[C@H]2[C@H]1CC/C(COC(=O)C(=O)c1c[nH]c3ccccc13)=C\CC[C@@]1(C)O[C@@H]21 | 1.82% (active) | -29.8% (active) | -6.78% (active) | -5.59% (active) | 17.9% | 85.1% | -82.2% (active) | 10.7% |  | -56.8% (active) | -67.3% (active) | -59.4% (active) | -64.9% (active) | -16.9% (active) | -88.6% (active) | -79.5% (active) | -56.5% (active) | -69.8% (active)
12 | COc1ccc2c(c1)O/C(=C/c1ccc(OCC(=O)c3ccccc3)cc1)C2=O | 72.7% | 99.7% | 111% | 88.6% | 113% | 125% | 90.1% | 350% | 93.1% | 97.4% | 119% | 87% | 131% | 118% | 94.1% | 114% | 105% | 
13 | COc1ccc(C(=O)COc2ccc(/C=C3\Oc4ccccc4C3=O)cc2)cc1 | 108% | 89% | 98.9% | 96.8% | 99.2% | 103% | 102% | 100% | 91.8% | 73.8% | 114% | 59.7% | 110% | 115% | 92.9% |  | 107% | 
14 | COC(=O)[C@]12CC[C@@H](C)[C@H](C)[C@@H]1C1=CC[C@@H]3[C@@]4(C)C(C=O)=C[C@@](C)(COC(=O)/C=C/c5ccccc5)[C@@H]4[C@H](O)C[C@@]3(C)[C@]1(C)CC2 | -6.65% (active) | 1.62% (active) | 9.9% (active) | 7.64% (active) | 21.4% | 18.6% | -75.9% (active) |  | 17.9% | -6.88% (active) | -7.43% (active) | -6.08% (active) | 5.68% (active) | 10.6% |  | -29.9% (active) | 6.25% (active) | 23.9%
15 | O=C1CCc2c(sc3[nH]c(=S)n(-c4ccc(OC(F)(F)F)cc4)c(=O)c23)C1 | 35.8% | -21.7% (active) | 53.6% | 55.7% | 17.1% | 104% | 13.2% | 37.1% | 12.5% |  | 38% |  | 19.9% | 44.5% | 30.1% | 28.5% | 10.8% | 55.6%
16 | CC(=O)C(C)Cc1cc2c(cc1C)C(C)(C)CCC2(C)C (centres undefined) | 131% | 100% | 101% | 98.6% | 104% | 85.7% | 108% | 102% | 98.8% |  | 95.5% | 104% | 102% | 91.8% | 95.1% | 102% | 105% | 114%
17 | COc1cccc(-c2nn(-c3ccccc3)cc2-c2ccnc(NCCNC(=O)Nc3ccccc3)c2)c1 | -10.6% (active) | 39.5% | 38% | 92.4% | 53.9% | 58% | 55.8% | 31.4% |  | 20.3% | 30.2% | 42.9% | 71.9% | 56.6% | 35.3% | 39.1% | 37.6% | 65.4%
